# According to the supplement of paper PMC10849652:
# Targets with a hit are over-represented here; the source holds about 7,900 in all. About 0.6% of all pairs of compound and target were hits. Unmarked numbers belong to inactive results.
# How the values were obtained:
# Assay in all cases: log2 fold change, soluble protein after heating vs DMSO (PISA); higher = thermal stabilisation; K562 cells, 10 uM, 30 min; active = over 0.2 and 3.5 SD of the protein, either way, in both replicates (recomputed)
# [1] = target: ZNF217 (UniProt O75362)
# ZNF217, sequence (O75362 whole entry, looked up): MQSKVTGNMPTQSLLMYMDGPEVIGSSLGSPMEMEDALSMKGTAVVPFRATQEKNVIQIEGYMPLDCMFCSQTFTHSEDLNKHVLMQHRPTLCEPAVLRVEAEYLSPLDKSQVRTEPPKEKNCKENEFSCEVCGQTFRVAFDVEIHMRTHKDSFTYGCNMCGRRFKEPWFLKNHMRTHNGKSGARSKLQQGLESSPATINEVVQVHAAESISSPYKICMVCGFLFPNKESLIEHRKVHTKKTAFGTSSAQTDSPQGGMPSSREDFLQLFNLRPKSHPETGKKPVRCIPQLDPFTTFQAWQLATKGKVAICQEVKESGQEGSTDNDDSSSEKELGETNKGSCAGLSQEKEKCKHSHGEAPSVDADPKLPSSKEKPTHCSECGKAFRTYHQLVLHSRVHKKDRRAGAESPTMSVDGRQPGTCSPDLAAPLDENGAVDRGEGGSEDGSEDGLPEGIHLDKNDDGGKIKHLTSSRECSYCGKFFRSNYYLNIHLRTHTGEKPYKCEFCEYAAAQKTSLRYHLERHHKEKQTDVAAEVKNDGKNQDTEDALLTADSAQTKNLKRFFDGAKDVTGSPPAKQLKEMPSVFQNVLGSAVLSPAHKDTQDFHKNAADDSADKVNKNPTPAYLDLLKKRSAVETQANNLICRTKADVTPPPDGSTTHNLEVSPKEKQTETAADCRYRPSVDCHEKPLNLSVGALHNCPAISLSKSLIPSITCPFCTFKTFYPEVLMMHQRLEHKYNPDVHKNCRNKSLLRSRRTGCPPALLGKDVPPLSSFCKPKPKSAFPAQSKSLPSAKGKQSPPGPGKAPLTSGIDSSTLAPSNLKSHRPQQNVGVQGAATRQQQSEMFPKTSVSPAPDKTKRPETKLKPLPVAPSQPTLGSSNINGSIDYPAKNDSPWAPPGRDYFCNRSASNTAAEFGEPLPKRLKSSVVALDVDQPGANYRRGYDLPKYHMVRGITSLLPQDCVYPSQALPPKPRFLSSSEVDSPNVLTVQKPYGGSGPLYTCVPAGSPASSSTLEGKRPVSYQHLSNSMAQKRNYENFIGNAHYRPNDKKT
# Summary of the method: (§1)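 Values are thermal stability changes relative to control samples and are taken from duplicates. They are stated as log2 fold changes. Before quantification by TMTpro 16plex LC-MS/MS with equalised channel sums, K562 cells at 2×10^6 cells/mL were treated with 10 μM compound for 30 min, heated in aliquots for 3 min across 48°C-58°C, pooled, extracted in PBS with 0.5% NP-40 at 4°C, and centrifuged at 21,000xg for 90 min to give the soluble supernatant.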
# [2] = target: ZNF239 (UniProt Q16600)
# Summary of the method: as §1
# [3] = target: ZNF277 (UniProt Q9NRM2)
# Summary of the method: as §1
# [4] = target: ZNF511 isoform 1 (UniProt Q8NB15)
# ZNF511 isoform 1, sequence (Q8NB15 whole entry, looked up, canonical isoform): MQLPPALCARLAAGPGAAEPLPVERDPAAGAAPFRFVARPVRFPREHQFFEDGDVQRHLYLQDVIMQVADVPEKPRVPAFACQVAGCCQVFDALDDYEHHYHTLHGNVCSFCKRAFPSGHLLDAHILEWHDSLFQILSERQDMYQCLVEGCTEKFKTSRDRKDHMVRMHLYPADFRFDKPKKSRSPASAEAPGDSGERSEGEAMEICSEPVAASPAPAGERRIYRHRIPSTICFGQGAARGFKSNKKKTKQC
# Summary of the method: as §1
# [5] = target: ZNF579 (UniProt Q8NAF0)
# ZNF579, sequence (Q8NAF0 whole entry, looked up): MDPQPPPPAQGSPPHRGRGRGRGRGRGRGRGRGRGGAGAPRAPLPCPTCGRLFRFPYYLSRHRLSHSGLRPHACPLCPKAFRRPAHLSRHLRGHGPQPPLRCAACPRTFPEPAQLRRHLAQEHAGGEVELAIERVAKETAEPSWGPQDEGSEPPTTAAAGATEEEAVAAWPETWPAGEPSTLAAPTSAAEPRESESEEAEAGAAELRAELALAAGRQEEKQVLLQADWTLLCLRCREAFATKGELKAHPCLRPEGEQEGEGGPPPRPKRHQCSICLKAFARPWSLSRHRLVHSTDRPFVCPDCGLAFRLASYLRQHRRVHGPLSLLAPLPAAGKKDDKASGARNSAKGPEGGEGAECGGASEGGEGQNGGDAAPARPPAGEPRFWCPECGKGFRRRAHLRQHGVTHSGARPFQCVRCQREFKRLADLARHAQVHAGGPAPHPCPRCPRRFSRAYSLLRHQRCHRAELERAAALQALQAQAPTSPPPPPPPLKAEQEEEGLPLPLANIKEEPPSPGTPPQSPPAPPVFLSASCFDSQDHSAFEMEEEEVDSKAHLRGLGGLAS
# Summary of the method: as §1
# [6] = target: ZNF609 (UniProt O15014)
# Summary of the method: as §1
# [7] = target: ZNF622 (UniProt Q969S3)
# ZNF622, sequence (Q969S3 whole entry, looked up): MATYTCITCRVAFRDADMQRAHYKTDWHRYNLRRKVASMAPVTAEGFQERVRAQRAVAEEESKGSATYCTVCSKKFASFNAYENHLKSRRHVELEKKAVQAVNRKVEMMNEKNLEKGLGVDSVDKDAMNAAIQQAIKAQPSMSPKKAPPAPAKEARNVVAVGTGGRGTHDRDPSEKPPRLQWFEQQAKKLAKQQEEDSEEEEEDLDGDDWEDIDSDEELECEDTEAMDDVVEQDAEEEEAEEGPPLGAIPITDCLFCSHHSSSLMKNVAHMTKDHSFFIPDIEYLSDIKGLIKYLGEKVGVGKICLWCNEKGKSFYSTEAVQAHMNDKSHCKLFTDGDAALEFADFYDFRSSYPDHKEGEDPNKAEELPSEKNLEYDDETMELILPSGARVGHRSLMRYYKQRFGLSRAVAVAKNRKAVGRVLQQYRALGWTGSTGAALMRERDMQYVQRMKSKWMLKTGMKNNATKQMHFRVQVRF
# Summary of the method: as §1
# [8] = target: ZRANB2 (UniProt O95218)
# ZRANB2, sequence (O95218 whole entry, looked up): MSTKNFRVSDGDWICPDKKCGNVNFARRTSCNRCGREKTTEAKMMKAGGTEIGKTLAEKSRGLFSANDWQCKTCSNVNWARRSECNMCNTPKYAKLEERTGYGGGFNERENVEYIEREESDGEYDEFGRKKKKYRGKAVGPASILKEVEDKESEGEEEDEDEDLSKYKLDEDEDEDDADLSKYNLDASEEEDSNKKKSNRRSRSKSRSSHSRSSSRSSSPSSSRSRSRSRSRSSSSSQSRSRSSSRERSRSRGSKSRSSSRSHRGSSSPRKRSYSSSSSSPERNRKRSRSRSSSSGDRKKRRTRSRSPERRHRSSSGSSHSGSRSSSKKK
# Summary of the method: as §1
# [9] = target: ZW10 (UniProt O43264)
# ZW10, sequence (O43264 whole entry, looked up): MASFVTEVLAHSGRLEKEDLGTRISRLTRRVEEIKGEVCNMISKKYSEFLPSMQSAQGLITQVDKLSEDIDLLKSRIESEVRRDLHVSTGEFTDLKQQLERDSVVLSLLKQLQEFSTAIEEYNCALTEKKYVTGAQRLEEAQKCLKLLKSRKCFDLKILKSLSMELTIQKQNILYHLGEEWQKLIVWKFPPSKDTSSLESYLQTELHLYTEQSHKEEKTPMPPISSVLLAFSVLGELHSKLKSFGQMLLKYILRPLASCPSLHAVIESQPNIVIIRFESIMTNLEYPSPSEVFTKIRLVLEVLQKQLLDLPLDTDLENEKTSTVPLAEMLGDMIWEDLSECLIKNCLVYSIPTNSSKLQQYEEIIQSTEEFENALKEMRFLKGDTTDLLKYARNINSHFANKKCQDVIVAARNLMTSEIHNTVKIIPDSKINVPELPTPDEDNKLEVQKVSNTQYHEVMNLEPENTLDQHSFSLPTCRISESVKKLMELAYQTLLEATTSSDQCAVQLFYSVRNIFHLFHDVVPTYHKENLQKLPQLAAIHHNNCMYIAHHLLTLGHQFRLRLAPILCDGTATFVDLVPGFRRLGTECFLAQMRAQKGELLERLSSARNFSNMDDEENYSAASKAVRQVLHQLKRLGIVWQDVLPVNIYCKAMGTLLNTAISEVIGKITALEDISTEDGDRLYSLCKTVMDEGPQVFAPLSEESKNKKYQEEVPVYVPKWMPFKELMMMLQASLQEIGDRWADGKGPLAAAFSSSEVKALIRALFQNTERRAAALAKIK
# Summary of the method: as §1
# [10] = target: ZWILCH (UniProt Q9H900)
# ZWILCH, sequence (Q9H900 whole entry, looked up): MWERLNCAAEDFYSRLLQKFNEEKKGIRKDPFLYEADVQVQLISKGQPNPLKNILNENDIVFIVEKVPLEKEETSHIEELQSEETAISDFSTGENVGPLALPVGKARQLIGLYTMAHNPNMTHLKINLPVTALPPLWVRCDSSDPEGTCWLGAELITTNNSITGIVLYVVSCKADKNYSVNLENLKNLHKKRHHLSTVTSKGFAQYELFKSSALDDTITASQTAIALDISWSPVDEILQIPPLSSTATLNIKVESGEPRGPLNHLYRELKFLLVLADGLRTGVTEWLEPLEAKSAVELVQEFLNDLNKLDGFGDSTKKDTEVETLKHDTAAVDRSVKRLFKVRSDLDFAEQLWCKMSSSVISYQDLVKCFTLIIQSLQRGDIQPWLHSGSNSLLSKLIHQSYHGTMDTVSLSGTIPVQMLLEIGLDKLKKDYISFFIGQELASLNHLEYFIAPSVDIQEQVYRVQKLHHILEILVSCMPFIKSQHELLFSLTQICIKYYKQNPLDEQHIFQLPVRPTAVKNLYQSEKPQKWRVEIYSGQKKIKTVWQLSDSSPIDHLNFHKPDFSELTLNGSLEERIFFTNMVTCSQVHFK
# Summary of the method: as §1
# [11] = target: ZYG11B (UniProt Q9C0D3)
# Summary of the method: as §1
# [12] = target: ZNF580 (UniProt Q9UK33)
# ZNF580, sequence (Q9UK33 whole entry, looked up): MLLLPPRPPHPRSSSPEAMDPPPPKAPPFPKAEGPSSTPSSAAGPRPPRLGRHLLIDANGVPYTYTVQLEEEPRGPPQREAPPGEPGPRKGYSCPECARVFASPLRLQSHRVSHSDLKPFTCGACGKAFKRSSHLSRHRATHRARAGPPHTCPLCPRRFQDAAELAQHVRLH
# Summary of the method: as §1
# [13] = target: ZNF512 (UniProt Q96ME7)
# ZNF512, sequence (Q96ME7 whole entry, looked up): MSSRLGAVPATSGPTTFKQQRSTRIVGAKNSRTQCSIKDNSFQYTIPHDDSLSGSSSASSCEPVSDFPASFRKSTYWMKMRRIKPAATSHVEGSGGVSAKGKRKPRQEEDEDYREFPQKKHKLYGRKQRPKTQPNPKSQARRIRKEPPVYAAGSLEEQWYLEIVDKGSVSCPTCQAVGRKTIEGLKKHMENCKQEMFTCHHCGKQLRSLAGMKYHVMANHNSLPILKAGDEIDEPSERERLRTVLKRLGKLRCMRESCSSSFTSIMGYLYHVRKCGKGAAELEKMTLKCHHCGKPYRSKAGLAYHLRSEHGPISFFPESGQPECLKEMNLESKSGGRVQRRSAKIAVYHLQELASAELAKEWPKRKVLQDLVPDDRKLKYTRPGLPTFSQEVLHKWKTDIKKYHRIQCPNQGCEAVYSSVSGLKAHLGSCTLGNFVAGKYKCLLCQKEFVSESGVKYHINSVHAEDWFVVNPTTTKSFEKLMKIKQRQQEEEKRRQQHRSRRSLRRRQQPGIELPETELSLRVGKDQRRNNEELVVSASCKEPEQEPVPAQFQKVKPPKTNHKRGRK
# Summary of the method: as §1
Compound,log2 fold change [1],log2 fold change [2],log2 fold change [3],log2 fold change [4],log2 fold change [5],log2 fold change [6],log2 fold change [7],log2 fold change [8],log2 fold change [9],log2 fold change [10],log2 fold change [11],log2 fold change [12],log2 fold change [13]
CCN(CCCOc1ccc2c(Nc3cc(CC(=O)Nc4cccc(F)c4)[nH]n3)ncnc2c1)CCOP(=O)(O)O [barasertib],0.03,-0.034,0.026,-0.041,0.037,0.039,-0.001,-0.01,0.055,0.064,0.044,,
COc1cc2nc(-c3cc(F)ccc3O)nc(N[C@@H]3CNC[C@H]3C(C)(C)O)c2cc1OC,-0.026,0.024,0.268,-0.013,0.042,0.205,0.028,-0.006,0.041,0.03,0.034,0.093,
Cn1cc(-c2ccc3nnc(C(F)(F)c4ccc5ncccc5c4)n3n2)cn1,-0.01,-0.102,-0.064,-0.132,0.002,-0.286,0.024,0.036,-0.069,-0.069,0,,
CC(C)C[C@@H](C=O)NC(=O)[C@H](CC(C)C)NC(=O)[C@H](CC(C)C)NC(=O)OCc1ccccc1,0.024,0.045,0.137,0.195,-0.271,0.031,-0.036,-0.027,0.007,0.079,0.042,,
C#Cc1cccc(Nc2ncnc3cc(OCCOC)c(OCCOC)cc23)c1 [erlotinib],0.001,-0.098,0.097,,-0.056,0.03,0.056,0.005,0.016,0.009,-0.015,,-0.048
COC(=O)[C@H](CCSC)NC(=O)c1ccc(NC[C@@H](N)CS)cc1-c1ccccc1,-0.067,0.002,-0.047,-0.201,-0.012,0.019,0.005,0.05,-0.079,-0.077,0.013,-0.082,
O=C1NC(=O)/C(=C\c2ccc3nccnc3c2)S1,0.007,0.065,-0.108,0.017,-0.07,-0.006,-0.004,0.051,-0.009,0.056,-0.084,,
Cc1ccc(Sc2cncc3sc(C(N)=O)cc23)cc1,-0.107,0.019,-0.032,0.018,-0.07,-0.045,-0.022,-0.04,0.018,-0.068,-0.028,0.16,
CC(C)(C)Cn1c(N)nc2ccc(-c3[nH]c(C(C)(C)C)nc3-c3ccc(F)cc3)nc21 [ralimetinib],-0.012,-0.07,0.116,0.074,0.032,-0.053,-0.019,-0.014,0.032,0.049,-0.046,,
CN(CCOc1ccc(C[C@@H]2SC(=O)NC2=O)cc1)c1ccccn1 (racemic) [rosiglitazone],0.047,0.17,0.011,0.085,-0.021,0.027,0.027,-0.055,0.066,0.018,-0.055,,
CC[C@@H]1C(=O)N(C)c2cnc(Nc3ccc(C(=O)N[C@H]4CC[C@H](N5CCN(CC6CC6)CC5)CC4)cc3OC)nc2N1C(C)C [volasertib],-0.007,0.084,-0.017,0.007,0.098,-0.328,0.138,0.1,-0.399 (active),-0.266 (active),0.002,0.025,
Cc1cc(Nc2cc(N3CCN(C)CC3)nc(Sc3ccc(NC(=O)C4CC4)cc3)n2)n[nH]1 [tozasertib],-0.07,-0.116,0.202,0.049,0.041,0.078,-0.064,-0.029,0.068,0.041,-0.031,-0.138,
C=CC(=O)N1CCC[C@@H](n2nc(-c3ccc(Oc4ccccc4)cc3)c3c(N)ncnc32)C1 [ibrutinib],-0.028,0.165,-0.028,0.047,-0.024,-0.024,-0.003,0.013,-0.007,-0.014,0.022,,
CS(=O)(=O)CCNCc1ccc(-c2ccc3ncnc(Nc4ccc(OCc5cccc(F)c5)c(Cl)c4)c3c2)o1 [lapatinib],0.018,-0.095,0,-0.085,0.05,0.09,0,0.018,-0.01,0.018,-0.05,-0.025,
CNC(=O)c1ccccc1Nc1nc(Nc2ccc(N3CCOCC3)cc2OC)ncc1Cl,-0.029,-0.055,0.009,,-0.019,-0.057,0.045,0.002,0.035,0.027,-0.016,,0.151
NC1(Cc2ccc(Cl)cc2)CCN(c2ncnc3[nH]ccc23)CC1,0.197,0.117,-0.319,0.079,-0.064,-0.115,-0.263 (active),0.014,-0.062,-0.049,0.055,0.183,
CCN(CC)Cc1ccc2cc(COC(=O)Nc3ccc(C(=O)NO)cc3)ccc2c1 [givinostat],0.037,-0.226,0.199,,0.042,0.063,-0.004,-0.029,0.096,0.046,-0.009,,0.112
COc1ccc(Cn2ccc3ccc(C(=O)NO)cc32)cc1,-0.024,-0.178,-0.073,,0.056,-0.034,-0.033,-0.022,-0.004,0.019,0.052,-0.134,
c1cc(OCCN2CCCCC2)cc(-c2n[nH]c3ccc(-c4nnc[nH]4)cc23)c1,-0.096,,-0.275,-0.043,0.078,-0.003,0.092,0.021,-0.016,-0.048,0.002,-0.083,
Nc1ccccc1NC(=O)c1ccc(CNC(=O)OCc2cccnc2)cc1 [entinostat],0.075,-0.023,,-0.078,-0.036,-0.061,-0.007,-0.024,0.063,0.002,0.013,0,
O=C(CCCCCCC(=O)Nc1ccccc1)NO [vorinostat],0.056,0.275,-0.022,,-0.032,-0.128,-0.049,-0.03,0.085,0.056,0.053,-0.064,
CC(C)N(C[C@H]1O[C@@H](n2cnc3c(N)ncnc32)[C@H](O)[C@@H]1O)[C@H]1C[C@@H](CCc2nc3cc(C(C)(C)C)ccc3[nH]2)C1 [pinometostat],0.002,-0.008,0.267,,0.02,0.03,0.014,0.012,0.152,0.074,0.01,-0.072,
